Results reported in ChEMBL document CHEMBL1157539, “Thousands of chemical starting points for antimalarial lead identification” (Nature, 2010).
Whole data set: some 13,000 compounds, median “IFI” near 4, cut for the highest 2% near 17. The sample as a whole holds a higher share of the highest values than the screen did.

Test: GSK_TCMDC: Inhibition Frequency Index (IFI). The number of non-kinase HTS assays where a compound showed > 50 % inhibition, expressed as a percentage of the number of such assays in which the compound was tested
Format: functional

| SMILES | IFI [%] |
| --- | --- |
| COc1ccc(-c2ccc(NC(=O)c3cccc(Cl)c3)cc2)cc1CN1CCN(C)CC1 | 7.84 |
| O=S(=O)(Nc1cccc(CCN2CCCCC2CCN2CCCC2)c1)c1ccc(Oc2ccccc2)cc1 (centres undefined) | 17.5 |
| COc1ccccc1C1CCN(C2CCC(NC(=O)c3cc4cc(C(C)C)ccc4[nH]3)CC2)CC1 (centres undefined) | 18 |
| O=C(Nc1ccc(C(F)(F)F)cc1)c1cc(Cl)cc2nc(C(F)(F)F)[nH]c12 | 23.4 |
| COc1ccccc1CN1CCC(CNC(=O)c2cc(-c3ccc(N(C)C)cc3)cs2)C1 (centres undefined) | 13.7 |
| O=C(NCCCCN1CCC(c2ccc(-c3ccco3)cc2)CC1)c1ccc(NC(=O)c2ccc(Cl)cc2)cc1 | 5.98 |
| CCc1c(CCNCCCCCCNC(C)Cc2ccc3c(c2CC)OCO3)ccc(OC)c1OC (centres undefined) | 10.7 |
| CCNc1cc(C)nc(Nc2ccc(NC(=O)c3c(F)cccc3Cl)cc2)n1 | 18.2 |
| Nc1c2c(nc3ccc(NC(=O)c4ccccc4)cc13)CCCC2 | 2.86 |
| CC1(C)NC(N)=NC(=N)N1OCCSCc1cc(Cl)sc1Cl | 4.93 |
| O=S(=O)(NCCN1CCCC1)c1ccc(-c2cccc(CNCc3ccc(F)cc3)c2)s1 | 9.65 |
| CN1CCN(CCCN(Cc2cccc(-c3ccc(CNCCc4ccccc4)cc3)c2)C(=O)c2cccs2)CC1 | 11.3 |
| CCC(C)c1cccc(C(C)CC)c1OCCCON1C(N)=NC(N)=NC1(C)C (centres undefined) | 24.1 |
| CC(CNC(=O)[C@H]1CNCCN1C(=O)CCCc1ccccc1)c1ccccc1 (some centres undefined) | 2.84 |
| O=C(CCc1c[nH]cn1)Nc1ccc(-c2ccc(-c3nc4cc(F)ccc4[nH]3)cc2)cc1 | 6.48 |
| Cc1cc(NC2CCN(Cc3ccccc3)CC2)nc(NCCCCc2ccccc2)n1 | 10.6 |
| CCn1c(-c2nonc2N)nc2c(-c3cccc(NC(=O)Nc4ccc(C(F)(F)F)cc4)c3)ncc(OCCCN)c21 | 19.1 |
| CCOC(=O)c1ccc(-c2cnc(N)c(-c3nc4cccc(C)c4[nH]3)c2)cc1 | 0.69 |
| CC1(CCc2ccccc2)N=C(Nc2ccc(Cl)cc2)N=C(N)C1c1ccc(Cl)c(Cl)c1 (centres undefined) | 26.6 |
| COc1cc2nccc(Nc3ccc(OCc4ccc(NC(C)=O)cc4)cc3)c2cc1OC | 5.84 |
| COc1cc(NC(=O)c2sc(-c3ccc(Cl)cc3)cc2NC(=O)c2cccnc2)ccc1OCCN1CCCC1 | 7.19 |
| Nc1c(I)cc(C(=O)Nc2ccc3nc4c(c(N)c3c2)CCCC4)cc1I | 22.8 |

| SMILES | IFI [%] |
| --- | --- |
| Oc1ccc(CCNc2nc(NCCCOc3ccccc3-c3ccncc3)nc(N3CCNCC3)n2)cc1 | 1.72 |
| CC(C)NCC(=O)Nc1cccc(C(=O)Nc2cccc(C(F)(F)F)c2)c1 | 2.04 |
| COc1cc(NCCCNCc2cn(Cc3cc(Br)cc(Br)c3)c3ccccc23)nc2ccccc12 | 17.4 |
| CC(C)c1ccc(C=CC(=O)N2CCC(CCN3CCC(c4c[nH]c5ccccc45)CC3)CC2)cc1 | 7.19 |
| O=c1[nH]ccc2nc(N[C@@H]3CCNC3)nc(Nc3ccc4c(c3)S(=O)(=O)CC4)c12 | 0 |
| Clc1ccc(Nc2nc3ccc(Cl)cc3nc2Nc2ccc(Cl)cc2)cc1 | 10.1 |
| CCCCNC(=N)c1ccc(OCCCCCOc2ccc(C(=N)NCCCC)cc2)cc1 | 2.26 |
| N=C(/N=C(/NCCCCCCN/C(=N\C(=N)Nc1ccc(Cl)cc1)N1CCCCC1)N1CCCCC1)Nc1ccc(Cl)cc1 | 10.9 |
| Cc1cc(=NN=CC=Cc2ccccc2)c2cc(F)ccc2[nH]1 | 0.75 |
| CN(C)CCCNc1ncnc2c1[nH]c1ccc(F)cc12 | 2.14 |
| COc1ccccc1CNc1ccnc(N2CC(Oc3ccc(F)cc3)C2)n1 | 4 |
| O=C(NCCCCN1CCC(c2ccc3ccccc3c2O)CC1)c1ccc(-c2ccc(Cl)cc2)cc1 | 15.1 |
| Cc1ccc(NC(=O)Nc2ccc(Cl)cc2)cc1-c1cccc(C(=O)Nc2ccc(F)cc2)c1 | 15.9 |
| CCCn1c(O)nnc1SCC(=O)Nc1cc(C(F)(F)F)ccc1Cl | 1.57 |
| Cc1[nH]c(C)c(-c2ccc(-c3ccc(OC(F)(F)F)cc3)nc2)c(=O)c1Cl | 1.69 |
| Cc1ccc2c(c1)c(C1CCN(C(=O)c3ccc([N+](=O)[O-])o3)CC1)cn2C | 4.35 |
| COc1ccc(CNCc2ccc(-c3cccc(-c4nc5cc(C(F)(F)F)ccc5[nH]4)c3)cc2)cc1 | 14.3 |
| COc1ccccc1CCNC(=O)c1cnc(N2CCN(c3ccncc3)CC2)c(Cl)c1 | 10.4 |
| COc1ccc2c(c1CCNCCCCNCCc1c(OC)ccc3c1CCCC3)CCCC2 | 18.3 |
| Cc1cccc2nc(-c3ccc(-c4cccc(NC(=O)Nc5ccc(F)c(F)c5F)c4)cc3)[nH]c12 | 2.91 |
| COc1ccc(CCNCCCCNCCc2ccc(OC)c3ccccc23)c2ccccc12 | 13.9 |
| CC(C)(C(=O)Nc1ccc(N2CCC3(CCCN(CC4CC4)C3)CC2)c(Cl)c1)c1cccc(C(F)(F)F)c1 | 6.67 |
